Measured values reported in the supplement of paper PMC8975748.
Counter-ions that a name gives are not always drawn. ± gives the standard deviation of the averaged measurements.

Legend:
[1] = tested on: Saccharomyces cerevisiae BY4741 SeMeCo community; experiment: mean cell size (pixel area) (pixels); higher = larger cells; settings: 10 µM; 24 h; SM minimal medium
In short: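 Harmony analysis of automated confocal images of paraformaldehyde-fixed yeast gave the mean cell pixel area per well. The yeast was a Saccharomyces cerevisiae BY4741 community carrying four plasmids, each with a fluorescent marker and each complementing one auxotrophy, incubated for 24 h in SM medium containing drug at a final 10 µM in 384-well plates. Results are averaged over 3 replicates. Same SeMeCo high-content imaging drug screen: Selleck FDA-approved drugs at 10 µM, 24 h in SM medium, 384-well plates, 3 replicates.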

[2] = tested on: Saccharomyces cerevisiae BY4741 SeMeCo community; experiment: z-score of prototroph abundance vs DMSO median; higher = larger share of this subpopulation than in DMSO controls; settings: 10 µM; 24 h; SM minimal medium; subpopulation (auxotrophy): Prototroph
In short: (§1)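 Subpopulation abundance was reported as a z-score against the median of vehicle wells. The Saccharomyces cerevisiae BY4741 community, carrying four plasmids that each restored one auxotrophy and encoded a distinct fluorescent protein, was grown 24 h in minimal SM medium in 384-well plates holding library drugs at 10 µM final. Cells were paraformaldehyde-fixed and imaged by automated confocal microscopy, with single-auxotroph fluorescent strains used for thresholds and autofluorescence correction.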

[3] = tested on: Saccharomyces cerevisiae BY4741 SeMeCo community; experiment: z-score of subpopulation abundance vs DMSO median, subpopulation auxotrophic for M; higher = larger share of this subpopulation than in DMSO controls; settings: 10 µM; 24 h; SM minimal medium; subpopulation (auxotrophy): M
In short: as §1

[4] = tested on: Saccharomyces cerevisiae BY4741 SeMeCo community; experiment: z-score of subpopulation abundance vs DMSO median, subpopulation auxotrophic for L; higher = larger share of this subpopulation than in DMSO controls; settings: 10 µM; 24 h; SM minimal medium; subpopulation (auxotrophy): L
In short: as §1

[5] = tested on: Saccharomyces cerevisiae BY4741 SeMeCo community; experiment: z-score of subpopulation abundance vs DMSO median, subpopulation auxotrophic for U; higher = larger share of this subpopulation than in DMSO controls; settings: 10 µM; 24 h; SM minimal medium; subpopulation (auxotrophy): U
In short: as §1

[6] = tested on: Saccharomyces cerevisiae BY4741 SeMeCo community; experiment: z-score of subpopulation abundance vs DMSO median, subpopulation auxotrophic for LU; higher = larger share of this subpopulation than in DMSO controls; settings: 10 µM; 24 h; SM minimal medium; subpopulation (auxotrophy): LU
In short: as §1

[7] = tested on: Saccharomyces cerevisiae BY4741 SeMeCo community; experiment: z-score of subpopulation abundance vs DMSO median, subpopulation auxotrophic for LM; higher = larger share of this subpopulation than in DMSO controls; settings: 10 µM; 24 h; SM minimal medium; subpopulation (auxotrophy): LM
In short: as §1

[8] = tested on: Saccharomyces cerevisiae BY4741 SeMeCo community; experiment: z-score of subpopulation abundance vs DMSO median, subpopulation auxotrophic for HM; higher = larger share of this subpopulation than in DMSO controls; settings: 10 µM; 24 h; SM minimal medium; subpopulation (auxotrophy): HM
In short: as §1

[9] = tested on: Saccharomyces cerevisiae BY4741 SeMeCo community; experiment: z-score of subpopulation abundance vs DMSO median, subpopulation auxotrophic for HU; higher = larger share of this subpopulation than in DMSO controls; settings: 10 µM; 24 h; SM minimal medium; subpopulation (auxotrophy): HU
In short: as §1

[10] = tested on: Saccharomyces cerevisiae BY4741 SeMeCo community; experiment: z-score of subpopulation abundance vs DMSO median, subpopulation auxotrophic for UM; higher = larger share of this subpopulation than in DMSO controls; settings: 10 µM; 24 h; SM minimal medium; subpopulation (auxotrophy): UM
In short: as §1

[11] = tested on: Saccharomyces cerevisiae BY4741 SeMeCo community; experiment: z-score of subpopulation abundance vs DMSO median, subpopulation auxotrophic for HL; higher = larger share of this subpopulation than in DMSO controls; settings: 10 µM; 24 h; SM minimal medium; subpopulation (auxotrophy): HL
In short: as §1

[12] = tested on: Saccharomyces cerevisiae BY4741 SeMeCo community; experiment: z-score of subpopulation abundance vs DMSO median, subpopulation auxotrophic for HLU; higher = larger share of this subpopulation than in DMSO controls; settings: 10 µM; 24 h; SM minimal medium; subpopulation (auxotrophy): HLU
In short: as §1

[13] = tested on: Saccharomyces cerevisiae BY4741 SeMeCo community; experiment: z-score of subpopulation abundance vs DMSO median, subpopulation auxotrophic for HLM; higher = larger share of this subpopulation than in DMSO controls; settings: 10 µM; 24 h; SM minimal medium; subpopulation (auxotrophy): HLM
In short: as §1

[14] = tested on: Saccharomyces cerevisiae BY4741 SeMeCo community; experiment: z-score of subpopulation abundance vs DMSO median, subpopulation auxotrophic for LUM; higher = larger share of this subpopulation than in DMSO controls; settings: 10 µM; 24 h; SM minimal medium; subpopulation (auxotrophy): LUM
In short: as §1

[15] = tested on: Saccharomyces cerevisiae BY4741 SeMeCo community; experiment: z-score of subpopulation abundance vs DMSO median, subpopulation auxotrophic for HLUM; higher = larger share of this subpopulation than in DMSO controls; settings: 10 µM; 24 h; SM minimal medium; subpopulation (auxotrophy): HLUM
In short: as §1

[16] = tested on: Saccharomyces cerevisiae BY4741 SeMeCo community; experiment: z-score of subpopulation abundance vs DMSO median, subpopulation auxotrophic for H; higher = larger share of this subpopulation than in DMSO controls; settings: 10 µM; 24 h; SM minimal medium; subpopulation (auxotrophy): H
In short: as §1

[17] = tested on: Saccharomyces cerevisiae BY4741 SeMeCo community; experiment: z-score of subpopulation abundance vs DMSO median, subpopulation auxotrophic for HUM; higher = larger share of this subpopulation than in DMSO controls; settings: 10 µM; 24 h; SM minimal medium; subpopulation (auxotrophy): HUM
In short: as §1

CCOC(=O)C1=C(COCCN)NC(C)=C(C(=O)OC)[C@@H]1c1ccccc1Cl [Levamlodipine]
mean cell size [1]: 12.5 ± 0.2 | z-score of prototroph abundance [2]: 3.33 | z-score of subpopulation abundance [3]: 5.72 | z-score of subpopulation abundance [4]: 1.13 | z-score of subpopulation abundance [5]: -7.34 | z-score of subpopulation abundance [6]: -6.47 | z-score of subpopulation abundance [7]: 3.35 | z-score of subpopulation abundance [8]: 4.13 | z-score of subpopulation abundance [9]: -6.75 | z-score of subpopulation abundance [10]: -8.09 | z-score of subpopulation abundance [11]: 2.19 | z-score of subpopulation abundance [12]: -3.25 | z-score of subpopulation abundance [13]: 1.82 | z-score of subpopulation abundance [14]: -4.52 | z-score of subpopulation abundance [15]: -1.12

C#C[C@]1(O)CC[C@H]2[C@@H]3CCC4=CCCC[C@@H]4[C@H]3C(=C)C[C@@]21CC [Desogestrel]
mean cell size [1]: 12.3 ± 0.29 | z-score of subpopulation abundance [3]: -0.11 | z-score of subpopulation abundance [4]: -0.12 | z-score of subpopulation abundance [5]: -0.38 | z-score of subpopulation abundance [16]: 0.78 | z-score of subpopulation abundance [6]: 0.22 | z-score of subpopulation abundance [7]: -0.94 | z-score of subpopulation abundance [8]: -0.05 | z-score of subpopulation abundance [9]: -0.11 | z-score of subpopulation abundance [10]: -1.41 | z-score of subpopulation abundance [11]: 0.58 | z-score of subpopulation abundance [12]: 0.73 | z-score of subpopulation abundance [13]: -0.87 | z-score of subpopulation abundance [14]: -0.72 | z-score of subpopulation abundance [15]: -0.48

CN(C)CCCC1(c2ccc(F)cc2)OCc2cc(C#N)ccc21 (centres undefined) [Citalopram HBr]
z-score of prototroph abundance [2]: -0.34 | z-score of subpopulation abundance [3]: -0.6 | z-score of subpopulation abundance [4]: -0.17 | z-score of subpopulation abundance [5]: 1.58 | z-score of subpopulation abundance [16]: 0.36 | z-score of subpopulation abundance [6]: 0.92 | z-score of subpopulation abundance [8]: -0.81 | z-score of subpopulation abundance [10]: 0.83 | z-score of subpopulation abundance [11]: -0.06 | z-score of subpopulation abundance [12]: 0.43 | z-score of subpopulation abundance [13]: 0.45 | z-score of subpopulation abundance [17]: 0.08 | z-score of subpopulation abundance [14]: -0.03 | z-score of subpopulation abundance [15]: 1.38

CO/N=C(\C(=O)N[C@@H]1C(=O)N2C(C(=O)O)=C(CSC(=O)c3ccco3)CS[C@H]12)c1csc(N)n1 [Ceftiofur HCl]
mean cell size [1]: 12.54 ± 0.051 | z-score of prototroph abundance [2]: -0.76 | z-score of subpopulation abundance [3]: -0.14 | z-score of subpopulation abundance [4]: -0.69 | z-score of subpopulation abundance [5]: 1.47 | z-score of subpopulation abundance [6]: 1 | z-score of subpopulation abundance [7]: -0.53 | z-score of subpopulation abundance [8]: 0.46 | z-score of subpopulation abundance [9]: 0.85 | z-score of subpopulation abundance [11]: -0.8 | z-score of subpopulation abundance [12]: 0.02 | z-score of subpopulation abundance [13]: 0.11 | z-score of subpopulation abundance [14]: -0.05 | z-score of subpopulation abundance [15]: 0.19

CC(C)NC(=N)NC(=N)Nc1ccc(Cl)cc1 [Proguanil]
z-score of prototroph abundance [2]: 0 | z-score of subpopulation abundance [3]: 0.65 | z-score of subpopulation abundance [4]: -1.12 | z-score of subpopulation abundance [5]: 1.07 | z-score of subpopulation abundance [16]: -0.88 | z-score of subpopulation abundance [6]: -0.48 | z-score of subpopulation abundance [8]: 0.11 | z-score of subpopulation abundance [10]: 0.61 | z-score of subpopulation abundance [11]: -0.81 | z-score of subpopulation abundance [12]: -0.46 | z-score of subpopulation abundance [13]: -0.27 | z-score of subpopulation abundance [17]: -0.17 | z-score of subpopulation abundance [14]: -0.3 | z-score of subpopulation abundance [15]: -0.44

CN(CCOc1ccc(NS(C)(=O)=O)cc1)CCc1ccc(NS(C)(=O)=O)cc1 [Dofetilide]
mean cell size [1]: 12.4 ± 0.18 | z-score of prototroph abundance [2]: 0.39 | z-score of subpopulation abundance [3]: -0.18 | z-score of subpopulation abundance [4]: -0.53 | z-score of subpopulation abundance [5]: 0.48 | z-score of subpopulation abundance [16]: -0.68 | z-score of subpopulation abundance [6]: 0.5 | z-score of subpopulation abundance [7]: 0.47 | z-score of subpopulation abundance [8]: -0.88 | z-score of subpopulation abundance [9]: 0.18 | z-score of subpopulation abundance [10]: 0.1 | z-score of subpopulation abundance [11]: -0.22 | z-score of subpopulation abundance [12]: -0.23 | z-score of subpopulation abundance [13]: -0.86 | z-score of subpopulation abundance [14]: -0.27 | z-score of subpopulation abundance [15]: -0.1

C[C@H]1O[C@@H](O[C@H]2[C@@H](O)C[C@H](O[C@H]3[C@@H](O)C[C@H](O[C@H]4CC[C@@]5(C)[C@H](CC[C@@H]6[C@@H]5C[C@@H](O)[C@]5(C)[C@@H](C7=CC(=O)OC7)CC[C@]65O)C4)O[C@@H]3C)O[C@@H]2C)C[C@H](O)[C@@H]1O [Digoxin]
mean cell size [1]: 12.4 ± 0.22 | z-score of prototroph abundance [2]: 0.39 | z-score of subpopulation abundance [3]: -1.12 | z-score of subpopulation abundance [4]: -0.7 | z-score of subpopulation abundance [5]: 0.17 | z-score of subpopulation abundance [16]: 0.21 | z-score of subpopulation abundance [6]: -0.6 | z-score of subpopulation abundance [7]: -0.41 | z-score of subpopulation abundance [9]: 0.8 | z-score of subpopulation abundance [10]: -0.69 | z-score of subpopulation abundance [11]: -0.11 | z-score of subpopulation abundance [12]: -0.03 | z-score of subpopulation abundance [13]: -0.7 | z-score of subpopulation abundance [14]: -0.61 | z-score of subpopulation abundance [15]: -0.34

CO/N=C(\C(=O)N[C@@H]1C(=O)N2C(C(=O)O)=C(CSC(=O)c3ccco3)CS[C@H]12)c1csc(N)n1 [Ceftiofur]
mean cell size [1]: 12.28 ± 0.045 | z-score of prototroph abundance [2]: -0.44 | z-score of subpopulation abundance [3]: -0.46 | z-score of subpopulation abundance [4]: -0.31 | z-score of subpopulation abundance [5]: 0.57 | z-score of subpopulation abundance [16]: 0.28 | z-score of subpopulation abundance [6]: 0.54 | z-score of subpopulation abundance [7]: -0.51 | z-score of subpopulation abundance [8]: -0.13 | z-score of subpopulation abundance [9]: 0.47 | z-score of subpopulation abundance [10]: 0.79 | z-score of subpopulation abundance [11]: 0.39 | z-score of subpopulation abundance [12]: -0.05 | z-score of subpopulation abundance [13]: 0.23 | z-score of subpopulation abundance [14]: -0.02 | z-score of subpopulation abundance [15]: 0.07
